We go through five molecules from PubChem BioAssay.

The target of one experiment is Albumin (Bos taurus) (UniProt P02769). The experiment in a line: bovine serum albumin binders on microarray, profiling panel, artefact control for SMM control protein annotation, biochemical, small-molecule microarray, Alexa647 label, 635/667 nm fluorescence (AID 1118).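 Note: score merges 667 nm emission intensity and signal-to-noise per printed compound spot.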 As to conditions: BSA-A647 binding, fluorescence 635 nm, higher = more signal.
Albumin (Bos taurus), sequence (P02769 whole entry, looked up): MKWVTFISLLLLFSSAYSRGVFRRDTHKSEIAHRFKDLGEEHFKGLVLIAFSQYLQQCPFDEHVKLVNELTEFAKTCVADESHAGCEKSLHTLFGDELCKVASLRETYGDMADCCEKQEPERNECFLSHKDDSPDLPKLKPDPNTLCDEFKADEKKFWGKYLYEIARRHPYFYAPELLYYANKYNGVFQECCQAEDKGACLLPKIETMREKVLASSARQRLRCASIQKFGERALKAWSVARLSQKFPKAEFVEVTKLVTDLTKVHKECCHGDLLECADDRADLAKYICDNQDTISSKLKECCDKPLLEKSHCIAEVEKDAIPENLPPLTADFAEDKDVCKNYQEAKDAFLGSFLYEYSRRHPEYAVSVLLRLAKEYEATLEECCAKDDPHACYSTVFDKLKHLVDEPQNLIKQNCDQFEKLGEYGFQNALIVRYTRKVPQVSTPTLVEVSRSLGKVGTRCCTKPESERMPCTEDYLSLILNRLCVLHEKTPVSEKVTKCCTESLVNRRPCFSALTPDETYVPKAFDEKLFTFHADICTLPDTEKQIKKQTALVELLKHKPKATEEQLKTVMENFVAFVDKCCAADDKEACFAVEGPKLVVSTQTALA
A short description of experiment [1]: small-molecule microarray binders of probe aXIP, primary screen, biochemical, NeuroSMM set, 635/667 nm fluorescence (AID 1119).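 Note: probe is the protein aXip251-270 applied at 1 µg/mL to compound-printed slides; binding of probe to printed compounds measured as 667 nm fluorescence plus signal to noise.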 To be noted: higher = more signal, called active from +8 up or from −8 down.
A short description of experiment [2]: small-molecule binders of probe aNOTCH3, primary screen, biochemical, small-molecule microarray, 635/667 nm fluorescence (AID 1120).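 Note: probe is a biotin-tagged antibody raised against NOTCH3 rather than NOTCH3 protein; score merges spot fluorescence near 667 nm with spot signal to noise.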 As to conditions: higher = more signal.
The nature of experiment [3]: small-molecule binders of probe aNOTCH2, primary screen, biochemical, small-molecule microarray, 635/667 nm fluorescence (AID 1121).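 Note: score merges feature fluorescence read at 667 nm with its signal to noise.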 As to conditions: higher = more signal.
In experiment [4] the target is Carbonic anhydrase 2 (Homo sapiens) (UniProt P00918). The experiment in a line: CAII small-molecule binders, profiling panel, biochemical, small-molecule microarray, Alexa647-labelled CAII (AID 1122). To be noted: CAII-A647 binding fluorescence, higher = more signal.
The nature of experiment [5]: COS7 lysate on small-molecule microarray, probe aHis, 635 nm (AID 1123).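 Note: z-score combines 667nm fluorescence intensity with signal-to-noise per printed compound spot.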 As to conditions: COS7 cell lysate, fluorescence, higher = more signal.
Experiment [6] in a line: compound binding in COS7 lysate, probe aLAP1, primary screen, cell lysate, small-molecule microarray (AID 1124).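 Note: lysate comes from COS7 cells expressing LAP1 and is applied at 0.3 µg/mL; score merges spot fluorescence near 667 nm with signal-to-noise over triplicate slides.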 As to conditions: probe aLAP1, fluorescence, higher = more signal.
The subject of a further experiment is Sam68 (KHDRBS1). The experiment is described as follows: Sam68 small-molecule binders, primary screen, biochemical, small-molecule microarray, 635 nm fluorescence (AID 1125).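 Note: score merges 667 nm channel intensity with signal to noise over triplicate slides.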 As to conditions: small-molecule microarray binding, higher = more signal.
Experiment [7] has as its system Chordin-like protein 2 (CHRDL2). The experiment in a line: CHRDL2 small-molecule binders, primary screen, biochemical, small-molecule microarray, 635 nm fluorescence (AID 1126).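 Note: printed compound slides probed with Chrdl2 protein at 4 µg/mL for 1 h at 4 C; score merges 667 nm emission intensity with signal to noise over three replicate slides.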 As to conditions: small-molecule microarray binding, fluorescence 635 nm; higher = more signal.
The target in experiment [8] is Concanavalin-A (Canavalia ensiformis) (UniProt P02866). The experiment in a line: ConA small-molecule binders, primary screen, artefact control for SMM control protein annotation, biochemical, small-molecule microarray, Alexa647 label, 635 nm (AID 1127).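 Note: z combines 667 nm emission intensity with signal-to-noise across three replicate slides.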 To be noted: ConA-A647 binding fluorescence, higher = more signal.
Concanavalin-A (Canavalia ensiformis), sequence (P02866 whole entry, looked up): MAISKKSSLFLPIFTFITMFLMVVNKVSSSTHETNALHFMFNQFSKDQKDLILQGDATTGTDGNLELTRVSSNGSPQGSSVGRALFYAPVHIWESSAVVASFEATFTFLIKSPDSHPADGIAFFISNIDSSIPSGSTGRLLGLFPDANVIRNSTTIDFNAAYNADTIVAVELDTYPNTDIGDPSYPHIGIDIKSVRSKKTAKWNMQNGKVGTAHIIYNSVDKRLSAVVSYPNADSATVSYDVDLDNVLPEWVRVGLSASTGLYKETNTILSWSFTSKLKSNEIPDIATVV
Experiment [9] is described as follows: anti-His antibody binders, primary screen, artefact control for SMM control protein annotation, biochemical, small-molecule microarray, 635 nm fluorescence (AID 1128).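 Note: score merges feature fluorescence with signal-to-noise for each printed compound spot.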 To be noted: anti-His Alexa647 antibody binding, higher = more signal.
For experiment [10], the system named is Human papillomavirus type 1a E7 protein (residues 1-88). The experiment is described as follows: HPV1a E7 small-molecule binders, primary screen, biochemical, small-molecule microarray, residues 1-88, 635 nm (AID 1129). As to conditions: small-molecule microarray binding, fluorescence 635 nm; higher = more signal.
Experiment [11] concerns the target Focal adhesion kinase 1 (Homo sapiens) (UniProt Q05397). The experiment in a line: small-molecule microarray binders of FAK, primary screen, biochemical, 635/667 nm fluorescence, BSA, DTT (AID 1130).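 Note: composite of spot emission at 667 nm and signal to noise over triplicate slides.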 As to conditions: PTK2 binding, 635 nm fluorescence, higher = more signal.
Experiment [12] relates to Fibrinogen (Alexa647-labelled). The experiment in a line: fibrinogen binders on compound microarrays, profiling panel, artefact control for SMM control-protein annotation, biochemical, small-molecule microarray, 635/667 nm fluorescence (AID 1131).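 Note: z-score merges 667 nm fluorescence with per-spot signal-to-noise over triplicate slides.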 To be noted: fibrinogen-A647 binding fluorescence, higher = more signal.
Experiment [13] deals with Follistatin (Homo sapiens) (UniProt P19883). The experiment is described as follows: follistatin binders on small-molecule microarrays, primary screen, biochemical, small-molecule microarray, 635/667 nm fluorescence (AID 1132). As to conditions: FST binding, 635 nm fluorescence, higher = more signal.
Follistatin (Homo sapiens), sequence (P19883 whole entry, looked up): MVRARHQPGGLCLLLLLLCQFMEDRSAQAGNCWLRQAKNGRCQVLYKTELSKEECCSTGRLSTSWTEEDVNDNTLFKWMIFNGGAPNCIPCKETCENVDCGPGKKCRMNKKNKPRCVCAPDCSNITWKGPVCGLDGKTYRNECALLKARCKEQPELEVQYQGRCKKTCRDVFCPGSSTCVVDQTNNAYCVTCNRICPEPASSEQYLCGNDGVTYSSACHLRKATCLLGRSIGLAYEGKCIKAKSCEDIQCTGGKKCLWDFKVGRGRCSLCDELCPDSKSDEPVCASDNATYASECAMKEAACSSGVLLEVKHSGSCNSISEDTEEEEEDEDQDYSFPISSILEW
In experiment [14] the target is Fibroblast growth factor 2 (Homo sapiens) (UniProt P09038). The experiment is described as follows: FGF2 binders on small-molecule microarrays, primary screen, biochemical, small-molecule microarray, 635/667 nm fluorescence (AID 1133). To be noted: small-molecule microarray binding, FGF2, fluorescence 635/667; higher = more signal.
Fibroblast growth factor 2 (Homo sapiens), sequence (P09038 whole entry, looked up): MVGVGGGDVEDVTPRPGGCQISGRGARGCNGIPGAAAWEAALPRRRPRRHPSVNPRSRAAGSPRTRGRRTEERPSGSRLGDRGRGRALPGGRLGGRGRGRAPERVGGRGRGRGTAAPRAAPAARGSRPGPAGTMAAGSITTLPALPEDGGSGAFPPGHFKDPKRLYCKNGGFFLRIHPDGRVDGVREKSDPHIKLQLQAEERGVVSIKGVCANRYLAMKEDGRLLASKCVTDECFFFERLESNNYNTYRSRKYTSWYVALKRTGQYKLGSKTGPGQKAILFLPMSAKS
Experiment [15] is described as follows: mitochondrial membrane potential change in A549 cells, profiling panel, cell-based, JC-1 fluorescence, basal, 24 h, 100 nL (AID 1138).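 Note: A549 lung adenocarcinoma cells under basal conditions with no added stimulus; test concentration not given here.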 To be noted: higher = more signal.
The test system of a further experiment is Lefty1. The experiment in a line: Lefty1 binders on small-molecule microarrays, primary screen, biochemical, small-molecule microarray, 635/667 nm fluorescence (AID 1139). As to conditions: small-molecule microarray binding, fluorescence 635/667; higher = more signal.
The subject of experiment [16] is wheat germ agglutinin (Triticum aestivum), Alexa647-labelled. The experiment in a line: wheat germ agglutinin binders on compound microarrays, profiling panel, artefact control for SMM control-protein annotation, biochemical, small-molecule microarray, 635/667 nm fluorescence (AID 1140).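 Note: score merges 667 nm feature emission with signal to noise over triplicate slides.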 To be noted: WGA-A647 binding, 635 nm fluorescence, higher = more signal.
Experiment [17] concerns the target Luciferin 4-monooxygenase (Photinus pyralis) (UniProt P08659). The experiment in a line: firefly luciferase enzyme inhibitors, primary screen, biochemical, luminescence, purified enzyme, 2006 set (AID 1141).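 Note: cell-free assay with purified firefly luciferase at 100 ng per well in PBS; test concentration not given here.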 As to conditions: SteadyGlo luminescence, 30 min, higher = more signal, called active from +8 up or from −8 down.

Each structure is given as a SMILES string. Activity calls are given as the source filed them.

Focal adhesion kinase 1 (Homo sapiens), sequence (Q05397 whole entry, looked up): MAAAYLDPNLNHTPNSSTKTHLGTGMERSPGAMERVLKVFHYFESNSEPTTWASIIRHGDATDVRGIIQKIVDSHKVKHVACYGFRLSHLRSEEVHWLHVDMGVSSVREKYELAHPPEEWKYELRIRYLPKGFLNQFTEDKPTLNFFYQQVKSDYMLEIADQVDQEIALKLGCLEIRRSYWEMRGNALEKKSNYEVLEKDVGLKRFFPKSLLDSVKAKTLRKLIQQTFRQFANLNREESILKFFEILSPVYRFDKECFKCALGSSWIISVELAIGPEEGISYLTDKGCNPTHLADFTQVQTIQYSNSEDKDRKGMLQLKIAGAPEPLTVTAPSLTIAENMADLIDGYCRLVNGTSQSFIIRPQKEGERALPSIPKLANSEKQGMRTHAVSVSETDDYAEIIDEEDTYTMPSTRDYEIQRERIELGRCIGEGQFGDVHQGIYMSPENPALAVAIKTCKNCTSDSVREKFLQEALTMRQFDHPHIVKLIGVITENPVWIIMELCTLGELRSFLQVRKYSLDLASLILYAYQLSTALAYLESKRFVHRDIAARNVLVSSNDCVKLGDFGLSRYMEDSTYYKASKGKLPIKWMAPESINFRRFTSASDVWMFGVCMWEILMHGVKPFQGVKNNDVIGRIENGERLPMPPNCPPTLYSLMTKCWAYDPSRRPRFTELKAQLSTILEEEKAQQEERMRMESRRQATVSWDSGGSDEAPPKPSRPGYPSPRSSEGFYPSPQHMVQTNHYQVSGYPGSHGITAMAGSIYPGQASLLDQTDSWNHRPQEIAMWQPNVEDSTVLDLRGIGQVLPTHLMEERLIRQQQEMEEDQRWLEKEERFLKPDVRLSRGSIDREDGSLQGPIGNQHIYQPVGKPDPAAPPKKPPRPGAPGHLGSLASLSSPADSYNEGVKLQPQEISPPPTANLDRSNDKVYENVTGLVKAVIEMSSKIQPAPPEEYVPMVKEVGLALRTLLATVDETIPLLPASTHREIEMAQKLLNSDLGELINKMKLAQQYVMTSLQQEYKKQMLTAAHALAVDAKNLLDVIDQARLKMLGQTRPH
Luciferin 4-monooxygenase (Photinus pyralis), sequence (P08659 whole entry, looked up): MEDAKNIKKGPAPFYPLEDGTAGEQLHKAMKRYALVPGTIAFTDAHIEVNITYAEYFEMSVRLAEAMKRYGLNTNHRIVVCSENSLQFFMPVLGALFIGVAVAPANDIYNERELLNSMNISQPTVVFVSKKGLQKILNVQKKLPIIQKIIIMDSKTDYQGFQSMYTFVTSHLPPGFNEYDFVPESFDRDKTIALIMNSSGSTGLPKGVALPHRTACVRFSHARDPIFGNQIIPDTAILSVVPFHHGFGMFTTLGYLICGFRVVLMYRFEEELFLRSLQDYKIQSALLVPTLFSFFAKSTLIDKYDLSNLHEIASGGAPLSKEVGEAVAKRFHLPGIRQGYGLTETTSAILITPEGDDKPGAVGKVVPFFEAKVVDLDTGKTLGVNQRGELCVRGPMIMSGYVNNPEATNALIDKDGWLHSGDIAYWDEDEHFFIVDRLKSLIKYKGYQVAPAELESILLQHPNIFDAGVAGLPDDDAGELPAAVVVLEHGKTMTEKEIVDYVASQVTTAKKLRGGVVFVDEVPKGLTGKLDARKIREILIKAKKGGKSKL

Consider `COc1ccc([Si](C)(C)[C@H]2[C@H](CC(=O)N(CCO)Cc3ccccc3)O[C@@]3(C(=O)N(Cc4cccc(N5C(=O)COc6ccccc65)c4)c4ccccc43)[C@@H]2C)cc1`, for which the composite z-score in the experiment with Albumin (Bos taurus) was -1.06; in experiment [2], 0.0961; in experiment [3] it was -0.118; in experiment [4] it was 0.462; in experiment [5], 1.69; in experiment [6], -0.045. Moreover, the composite z-score with Sam68 (KHDRBS1) amounted to 0.897; in [7], 0.81; in experiment [8], 1.06; in experiment [9] it was 1.11; in experiment [10] it was 0.965; in experiment [11], 1.45. The composite z-score in experiment [12] was determined as 0.147; in experiment [13], 1.05; in experiment [14] it was 1.52; in the experiment on Lefty1, 1.26; in experiment [16] it was 0.528. In experiment [1], the composite Z-score was 0.616 (inactive). The z-score in experiment [15] is -0.0909; in experiment [17] it was -1.8 (inactive).
`CC(C)[C@@H](C(=O)O)n1cc(-c2ccccn2)nn1`: the composite z-score is 0.69 in the experiment with Albumin (Bos taurus); -0.146 in [2]; 0.0571 in [3]; 0.525 in experiment [4]; 0.708 in experiment [5]; 0.242 in experiment [6]. Moreover, the composite z-score in the experiment with Sam68 (KHDRBS1) was 0.522; in [7] it was -0.119; in experiment [8], 0.556; in [9], 2.19; in [10], 1.08; in experiment [11], 0.113. The composite z-score in [12] is 0.811; in experiment [13], -0.0164; in [14] it was 0.712; in the experiment on Lefty1 it was 0.0234; in experiment [16] it was 0.957. Further, the composite Z-score in experiment [1] was 0.516 (inactive). For the same molecule, the z-score in experiment [15] was 1.88; in [17], -0.495 (inactive).
For the molecule `C[N+](C)(C)CCCC[C@@H]1NC(=O)[C@@H]2C[C@H](C(=O)NCCCCCNC(=O)CS)[C@H](c3ccc(O)cc3)N2C1=O`, the composite z-score with Albumin (Bos taurus) was -0.172; in experiment [2], -0.152; in experiment [3], -0.179; in [4], 0.728; in experiment [5], 1.05; in experiment [6], 0.453. The composite z-score in the experiment on Sam68 (KHDRBS1) was 0.245; in experiment [7], -0.479; in experiment [8], 1.12; in experiment [9], 1.6; in experiment [10], 0.076; in experiment [11], -0.0206. For the same molecule, the composite z-score amounted to 0.141 in [12]; 1.46 in experiment [13]; 1.19 in [14]; 1.02 in the experiment with Lefty1; 0.477 in experiment [16]. Besides, in [1], the composite Z-score is -0.419 (inactive). Moreover, the z-score in experiment [15] is 1.52; in experiment [17], -0.703 (inactive).
For `C=CCNC(=O)[C@@H]1[C@H]2C(=O)O[C@H](c3ccccc3)[C@H](c3ccccc3)N2[C@H](c2ccc(O)cc2)[C@@]12C(=O)Nc1ccc(C#Cc3ccc(OC)cc3)cc12`, the composite z-score with Albumin (Bos taurus) was 0.29; in [2] it was 0.0563; in experiment [3], -0.0451; in [4] it was 0.31; in experiment [5], 0.928; in experiment [6], 0.482. The composite z-score in the experiment on Sam68 (KHDRBS1) was 1.32; in experiment [7], -0.0134; in experiment [8], 1.12; in experiment [9] it was 1.11; in experiment [10] it was 1.2; in experiment [11], 0.552. The composite z-score in experiment [12] was 0.924; in [13], 1.03; in experiment [14], 0.363; in the experiment with Lefty1 it was 0.849; in [16], 1.14. For the same molecule, in [1], the composite Z-score is 0.422 (inactive). The z-score in experiment [15] is -1.18; in [17], -0.968 (inactive).
On to `CCCCCCC#C[Si](O[C@H](c1ccccc1)c1cn(Cc2ccccc2)nn1)(C(C)C)C(C)C`, for which the composite z-score with Albumin (Bos taurus) was 0.0774; in [2], -0.0918; in experiment [3], -0.182; in experiment [4], 0.273; in experiment [5], 0.0604; in experiment [6], 0.155. The composite z-score with Sam68 (KHDRBS1) is 0.458; in experiment [7] it was 0.187; in experiment [8], 0.132; in experiment [9] it was 0.254; in experiment [10], 0.262; in experiment [11], -0.326. The composite z-score in [12] was -0.418; in experiment [13] it was 0.126; in [14], 0.594; in the experiment on Lefty1 it was 0.806; in experiment [16], -0.349. In experiment [1], the composite Z-score is 0.131 (inactive). Also, the z-score in [15] is 4.41; in experiment [17] it was -1.15 (inactive).
